The values that follow come from PubChem BioAssay (EPA / NIEHS).

Experiment [1] can be described thus: ATG_M_06_TRANS: Attagene TRANS-FACTORIAL HepG2 Assay for M06 Transcription Factor (Internal Marker) (AID 2282983; active = hit-call score of the fitted dose curve at least 0.9, where 1 is the maximum). Particulars: HepG2 Attagene TRANS M06 internal marker reporter. The gist of the method: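 Read-out: fluorescent reporter cDNA fragments resolved by capillary electrophoresis after RT-PCR and HpaI cut. Source cells were HepG2 carrying transfected multi-reporter GAL4 constructs, dosed 24 h. Increase over DMSO control analysed.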

Experiment [2] has as its target Nuclear receptor subfamily 4 group A member 2 (Homo sapiens) (UniProt P43354). The experiment is described as follows: ATG_NURR1_TRANS: Attagene TRANS-FACTORIAL HepG2 Assay for human Nuclear Receptor Related Protein 1 (NURR1) (AID 2282985; active = hit-call score of the fitted dose curve at least 0.9, where 1 is the maximum). Particulars: HepG2 Attagene TRANS reporter, mRNA readout. Put shortly:
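Endpoint: reporter mRNA increase relative to DMSO. HepG2 cells transfected with reporter units, treated 24 h; RNA processed by RT-PCR, labelling, HpaI digestion and capillary electrophoresis.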

Experiment [3] addresses Transcriptional activator Myb (Homo sapiens) (UniProt P10242). Description: ATG_Myb_CIS: Attagene CIS-FACTORIAL HepG2 Assay for human Myeloblastosis (Myb) Proto-Oncogene Transcription Factor (AID 2282986). Particulars: HepG2 Attagene CIS-FACTORIAL Myb reporter transcription; actives raise or lower the signal. The gist of the method: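 Fluorescence signals from capillary electrophoresis of RT-PCR-amplified reporter cDNA give the read-out. Cells: HepG2 transfected with multiple cis-regulated reporter units. Exposure lasts 24 hours; DMSO defines baseline for gain or loss of signal.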

The target of experiment [4] is Nuclear respiratory factor 1 (Homo sapiens) (UniProt Q16656). Description: ATG_NRF1_CIS: Attagene CIS-FACTORIAL HepG2 Assay for human Nuclear Respiratory Factor 1 (NRF1) Orphan Gene (AID 2282987). Particulars: HepG2 NRF1 cis-element reporter, Attagene multiplex; actives raise or lower the signal. The gist of the method:
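Transcriptional reporter readout, one component of a 52-endpoint multiplexed HepG2 panel. Exposure 24 h; mRNA detected via RT-PCR and fluorescent capillary electrophoresis; fitting in both directions against DMSO.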

Experiment [5] can be described thus: ATG_NFI_CIS: Attagene CIS-FACTORIAL HepG2 Assay for human Nuclear Factor I (NFI) (AID 2282989). Particulars: HepG2 cis-regulatory reporter, NFI response element transcription; actives raise or lower the signal. The gist of the method:
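Multiplexed cis-reporter system in human HepG2 cells reports native TF activity as reporter mRNA induction 24 h post-dose. Fragments labelled with 6-FAM, HpaI-digested and resolved by capillary electrophoresis; activity fitted both directions versus DMSO.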

The target of experiment [6] is Myc proto-oncogene protein (Homo sapiens) (UniProt P01106). The experiment is described as follows: ATG_Myc_CIS: Attagene CIS-FACTORIAL HepG2 Assay for human Myelocytomatosis (Myc) Proto-Oncogene Transcription Factor (AID 2282990). Particulars: HepG2, Attagene cis-reporter transcription factor activity; actives raise or lower the signal. The gist of the method:
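Transiently transfected HepG2 cells bearing cis-promoter reporter units for endogenous transcription factors; 24 h exposure. Reporter mRNA measured by RT-PCR, 6-FAM primer extension, HpaI cut and capillary electrophoresis; bidirectional fit relative to DMSO.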

The nature of experiment [7]: ATG_NRF2_ARE_CIS: Attagene CIS-FACTORIAL HepG2 Assay for human Nuclear Factor Erythroid 2 Related Factor 2 (NFR2) response to Antioxidant Response Elements (ARE) (AID 2282992).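 As to AC50: reporter mRNA level measured by RT-PCR and capillary electrophoresis fluorescence.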 Particulars: HepG2 Attagene ARE/NRF2 reporter, transcription factor activity; actives raise or lower the signal. Put shortly:
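Endogenous transcription factor activity in human liver HepG2 cells is tracked via a cis-element-driven reporter within a multiplexed set. mRNA induction is read by RT-PCR and capillary electrophoresis after 24 h, with DMSO as baseline.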

Experiment [8] can be described thus: ATG_Oct_MLP_CIS: Attagene CIS-FACTORIAL HepG2 Assay for human Octamer-Binding Transcription Factor (Oct) (AID 2282993). Particulars: HepG2 Attagene cis-factorial Oct reporter, mRNA; actives raise or lower the signal. The gist of the method: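 After 24 h compound exposure, transfected HepG2 cells were lysed for total RNA; reporter-specific cDNA was PCR-amplified, fluorescently labelled and sized by capillary electrophoresis. Bidirectional curve fitting used DMSO as baseline.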

The target in experiment [9] is Cellular tumor antigen p53 (Homo sapiens) (UniProt P04637). The experiment is described as follows: ATG_p53_CIS: Attagene CIS-FACTORIAL HepG2 Assay for human p53 Transcription Factor (AID 2282994). Particulars: HepG2 p53 cis-element reporter, Attagene mRNA; actives raise or lower the signal. Put shortly:
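Steps: transfect HepG2 with multiplexed cis reporter constructs; dose chemicals 24 h; extract RNA, reverse-transcribe, PCR-amplify reporter sequences; FAM-label, HpaI-digest, resolve fragments by CE. Activity fitted both directions relative to DMSO.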

Experiment [10] can be described thus: BSK_3C_TissueFactor: BioMAP Diversity Plus: 3C Assay for Tissue Factor Biomarker Activity (AID 2282997). Particulars: BioMAP 3C HUVEC, tissue factor biomarker readout; actives raise or lower the signal. The gist of the method: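 HUVEC, 3C system, 24 h post-dose; Tissue Factor by ELISA; bidirectional fit vs DMSO baseline.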
Experiment [11] is described as follows: BSK_3C_uPAR: BioMAP Diversity Plus: 3C Assay for Urokinase-type plasminogen activator receptor (uPAR) Biomarker Activity (AID 2282998). Particulars: BioMAP 3C HUVEC, uPAR biomarker ELISA; actives raise or lower the signal. Put shortly: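 Values derive from bidirectional curve fitting relative to DMSO, which served as baseline of activity. uPAR was measured by ELISA in human umbilical vein endothelial primary cultures 24 h after compound addition.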

Experiment [12] is described as follows: BSK_3C_VCAM1: BioMAP Diversity Plus: 3C Assay for Vascular cell adhesion molecule 1 (VCAM1) Biomarker Activity (AID 2282999). Particulars: BioMAP 3C HUVEC, VCAM1 ELISA, cytokine-stimulated; actives raise or lower the signal. The gist of the method: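 HUVEC primary cells, 24 h compound exposure; VCAM-1 by ELISA; gain/loss of signal fitted bidirectionally vs DMSO baseline.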

The nature of experiment [13]: ATG_M_32_TRANS: Attagene TRANS-FACTORIAL HepG2 Assay for M32 Transcription Factor (Internal Marker) (AID 2282984; active = hit-call score of the fitted dose curve at least 0.9, where 1 is the maximum;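 also: transcript level of a background control reporter unit measured by RT-PCR and capillary electrophoresis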). Particulars: HepG2 Attagene TRANS M32 internal marker reporter. The gist of the method:
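Internal-marker readout from a multiplexed transcription reporter panel. HepG2 cells were transfected with GAL4-UAS reporter units, treated 24 hours, and reporter transcript levels determined by fluorescence after RT-PCR and capillary separation.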

In experiment [14] the target is Hepatocyte nuclear factor 4-alpha (Homo sapiens) (UniProt P41235). The experiment is described as follows: ATG_HNF4a_TRANS: Attagene TRANS-FACTORIAL HepG2 Assay for human Hepatocyte Nuclear Factor 4 alpha (HNF4a) (AID 2282982; active = hit-call score of the fitted dose curve at least 0.9, where 1 is the maximum). Particulars: HepG2 HNF4a transactivation reporter, mRNA readout. The gist of the method: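 Endpoint reflects transcriptional activation of a GAL4-UAS reporter by an HNF4a-GAL4 chimera in transfected HepG2 cells, 24 h post-dosing. Fluorescence from RT-PCR products separated by capillary electrophoresis; DMSO baseline.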

A short description of experiment [15]: ATG_NF_kB_CIS: Attagene CIS-FACTORIAL HepG2 Assay for human Nuclear Factor Kappa B (NF-kB) (AID 2282991). Particulars: HepG2 Attagene cis-factorial NF-kB reporter mRNA; actives raise or lower the signal. Put shortly: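 HepG2, transient multi-reporter transfection, cis promoter elements (endogenous TFs). 24 h exposure. Total RNA → RT → PCR → 6-FAM label → HpaI → CE. Gain/loss vs DMSO.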

Inconclusive results are not listed. Where a structure was tested more than once in an assay, its records may differ in their call. Active and inactive are the calls of the source. The calls were made as follows, unless noted: active = hit-call score of the fitted dose curve at least 0.9, where 1 is the maximum; inactive = score below 0.9.

Sequence of Transcriptional activator Myb (Homo sapiens) (P10242 whole entry, looked up): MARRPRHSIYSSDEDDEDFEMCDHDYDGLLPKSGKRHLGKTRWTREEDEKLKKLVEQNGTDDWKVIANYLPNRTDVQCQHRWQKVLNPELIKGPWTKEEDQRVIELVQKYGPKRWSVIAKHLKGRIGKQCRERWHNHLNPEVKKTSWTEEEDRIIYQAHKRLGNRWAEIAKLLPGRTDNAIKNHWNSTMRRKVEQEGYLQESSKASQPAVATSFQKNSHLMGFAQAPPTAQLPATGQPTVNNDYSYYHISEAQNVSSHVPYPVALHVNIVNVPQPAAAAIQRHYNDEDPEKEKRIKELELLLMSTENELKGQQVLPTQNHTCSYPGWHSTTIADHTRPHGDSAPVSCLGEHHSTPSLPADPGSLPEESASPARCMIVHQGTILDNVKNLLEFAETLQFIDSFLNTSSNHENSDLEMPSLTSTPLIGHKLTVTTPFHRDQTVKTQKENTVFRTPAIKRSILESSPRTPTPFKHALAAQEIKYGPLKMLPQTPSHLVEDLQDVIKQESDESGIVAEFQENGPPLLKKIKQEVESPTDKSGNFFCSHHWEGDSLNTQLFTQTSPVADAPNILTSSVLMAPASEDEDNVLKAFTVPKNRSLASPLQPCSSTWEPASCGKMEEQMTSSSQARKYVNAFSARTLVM
Sequence of Nuclear receptor subfamily 4 group A member 2 (Homo sapiens) (P43354 whole entry, looked up): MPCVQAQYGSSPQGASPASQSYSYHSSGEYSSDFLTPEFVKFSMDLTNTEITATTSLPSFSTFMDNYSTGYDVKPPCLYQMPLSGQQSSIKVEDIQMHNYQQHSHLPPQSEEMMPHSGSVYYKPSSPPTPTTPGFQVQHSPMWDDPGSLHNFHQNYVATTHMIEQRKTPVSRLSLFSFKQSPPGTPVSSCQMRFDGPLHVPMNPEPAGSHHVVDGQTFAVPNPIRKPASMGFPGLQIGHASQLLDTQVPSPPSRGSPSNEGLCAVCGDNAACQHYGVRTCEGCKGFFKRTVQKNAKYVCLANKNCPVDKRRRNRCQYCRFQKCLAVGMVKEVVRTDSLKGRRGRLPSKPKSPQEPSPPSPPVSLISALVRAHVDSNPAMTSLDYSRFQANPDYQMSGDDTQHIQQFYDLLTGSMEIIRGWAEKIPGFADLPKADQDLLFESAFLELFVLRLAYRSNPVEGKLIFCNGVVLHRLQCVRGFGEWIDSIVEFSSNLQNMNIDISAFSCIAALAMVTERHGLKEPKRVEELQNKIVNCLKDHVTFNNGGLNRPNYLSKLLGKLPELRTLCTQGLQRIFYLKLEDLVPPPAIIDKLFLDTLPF
Sequence of Cellular tumor antigen p53 (Homo sapiens) (P04637 whole entry, looked up, the tested form may be a part): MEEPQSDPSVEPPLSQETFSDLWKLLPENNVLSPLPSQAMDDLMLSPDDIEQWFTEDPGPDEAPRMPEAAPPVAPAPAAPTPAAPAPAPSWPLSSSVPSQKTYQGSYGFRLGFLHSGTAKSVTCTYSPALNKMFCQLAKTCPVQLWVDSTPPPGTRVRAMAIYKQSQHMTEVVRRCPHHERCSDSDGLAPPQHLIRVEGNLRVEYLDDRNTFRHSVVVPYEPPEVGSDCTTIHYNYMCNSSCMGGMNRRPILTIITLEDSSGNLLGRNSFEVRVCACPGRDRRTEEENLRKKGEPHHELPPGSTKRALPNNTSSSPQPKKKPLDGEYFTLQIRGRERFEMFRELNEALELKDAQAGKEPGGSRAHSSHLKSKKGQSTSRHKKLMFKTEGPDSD
Sequence of Myc proto-oncogene protein (Homo sapiens) (P01106 whole entry, looked up): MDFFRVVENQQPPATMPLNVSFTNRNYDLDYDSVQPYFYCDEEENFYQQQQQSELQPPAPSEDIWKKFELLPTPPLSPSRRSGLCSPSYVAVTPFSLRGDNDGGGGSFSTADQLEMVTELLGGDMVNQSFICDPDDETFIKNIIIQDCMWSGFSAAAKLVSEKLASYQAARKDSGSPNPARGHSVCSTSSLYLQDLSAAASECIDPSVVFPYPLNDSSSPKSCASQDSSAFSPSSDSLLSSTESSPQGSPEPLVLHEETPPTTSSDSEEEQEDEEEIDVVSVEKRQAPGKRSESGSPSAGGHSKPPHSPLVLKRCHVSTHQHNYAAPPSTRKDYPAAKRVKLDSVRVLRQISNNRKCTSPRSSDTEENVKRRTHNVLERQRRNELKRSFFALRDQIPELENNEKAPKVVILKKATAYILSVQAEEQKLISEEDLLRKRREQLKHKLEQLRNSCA
Sequence of Hepatocyte nuclear factor 4-alpha (Homo sapiens) (P41235 whole entry, looked up, the tested form may be a part): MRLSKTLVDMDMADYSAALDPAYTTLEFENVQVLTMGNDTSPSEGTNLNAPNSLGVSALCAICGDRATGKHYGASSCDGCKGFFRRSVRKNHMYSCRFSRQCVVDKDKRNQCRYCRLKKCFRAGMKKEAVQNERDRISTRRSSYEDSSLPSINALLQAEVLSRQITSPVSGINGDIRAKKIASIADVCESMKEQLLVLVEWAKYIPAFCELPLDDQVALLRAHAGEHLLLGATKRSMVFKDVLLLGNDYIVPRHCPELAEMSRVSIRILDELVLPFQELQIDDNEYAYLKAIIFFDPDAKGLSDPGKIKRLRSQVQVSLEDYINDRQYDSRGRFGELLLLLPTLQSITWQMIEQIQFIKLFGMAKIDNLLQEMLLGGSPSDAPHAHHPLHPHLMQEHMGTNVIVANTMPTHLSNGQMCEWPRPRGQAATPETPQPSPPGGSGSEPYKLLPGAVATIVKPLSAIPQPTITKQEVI
Sequence of Nuclear respiratory factor 1 (Homo sapiens) (Q16656 whole entry, looked up): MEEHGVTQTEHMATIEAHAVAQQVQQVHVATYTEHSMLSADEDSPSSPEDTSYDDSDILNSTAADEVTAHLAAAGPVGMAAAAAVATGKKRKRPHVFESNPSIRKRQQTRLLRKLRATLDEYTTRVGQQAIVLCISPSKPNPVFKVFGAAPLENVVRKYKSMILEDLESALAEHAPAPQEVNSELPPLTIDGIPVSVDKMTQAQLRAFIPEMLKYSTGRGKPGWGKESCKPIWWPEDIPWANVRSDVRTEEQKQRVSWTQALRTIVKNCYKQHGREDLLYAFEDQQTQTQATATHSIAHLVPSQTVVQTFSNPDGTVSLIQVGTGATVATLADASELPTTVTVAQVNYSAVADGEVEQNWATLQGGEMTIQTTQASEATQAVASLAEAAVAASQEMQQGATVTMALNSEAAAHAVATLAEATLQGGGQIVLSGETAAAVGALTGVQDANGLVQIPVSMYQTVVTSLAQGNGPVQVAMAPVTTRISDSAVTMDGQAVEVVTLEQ

As usually defined, the AC50 is the midpoint of the concentration-response curve, whichever way the signal moves. As to `CCCCCCCCCC(=O)OCC`, the result in experiment [1], in experiment [2], in [3], in experiment [4], in [5] and in experiment [6] was inactive. In addition, the result in experiment [7], in [8] and in experiment [9] was inactive. Further, the AC50 in experiment [10] was 28.7 µM (active); in experiment [11], 29.1 µM (active); in [12], 32.5 µM (active).
`CC(=O)C1C(=O)C=C(C)OC1=O` (stereo not given): the call in [1], in experiment [13], in experiment [2], in experiment [3], in [4] and in experiment [5] was inactive. Besides, the outcome in [6], in experiment [7], in experiment [8] and in experiment [9] was inactive.
`O=C(O)C(F)(F)C(F)(F)C(F)(F)C(F)(F)C(F)(F)C(F)(F)C(F)(F)C(F)F`: the result in [10], in experiment [11] and in experiment [12] was inactive.
As to `C=CC(O)CCCCC` (stereo not given), the call in [14], in experiment [1], in experiment [3], in experiment [4], in experiment [5] and in experiment [6] was inactive. Besides, in [9], the call was inactive. Besides, the AC50 was 38 µM (active) in experiment [7] and 45.6 µM (active) in experiment [8].
Regarding `O=C(O)C(F)(F)OC(F)(F)C(F)(F)OC(F)(F)C(F)(F)C(F)(F)C(F)(F)F`, the result in experiment [10], in [11] and in experiment [12] was inactive. In addition, the AC50 in experiment [11] was 38.7 µM (active).
Take `C=CC(C)CCCC(C)(C)O` (stereo not given): the outcome in experiment [14], in [1], in [3], in experiment [4], in [6] and in experiment [15] was inactive. Moreover, the compound was called inactive in experiment [7], in [8] and in [9].
`CCC(CC)CO`: the result in experiment [14], in [13], in experiment [3], in experiment [4], in [5] and in experiment [6] was inactive. For the same compound, the result in [15], in experiment [7] and in experiment [8] was inactive.
On to `CCCCN(CCO)CCO`, for which the result in experiment [14], in [1], in experiment [3], in [4], in experiment [6] and in experiment [15] was inactive. Also, the result in experiment [7], in [8], in experiment [9], in experiment [10], in [11] and in experiment [12] was inactive.
Take `CCOC(=O)COC(=O)c1ccccc1C(=O)OCC`: the compound was classed as inactive in experiment [14], in experiment [1], in experiment [3], in experiment [4], in [5] and in [6]. For the same compound, the outcome in experiment [7] and in experiment [8] was inactive.
`C=CCOCC(O)CO` (stereo not given): the compound was classed as inactive in experiment [14], in experiment [1], in [4], in experiment [7], in [8] and in [9]. Moreover, the concentration at half-maximal activity (AC50) in [3] was 152 µM (active); in experiment [6] it was 137 µM (active).
As to `C=C(C)C(=O)OCCC(F)(F)C(F)(F)C(F)(F)C(F)(F)C(F)(F)C(F)(F)C(F)(F)C(F)(F)F`, the outcome in experiment [10], in experiment [11] and in experiment [12] was inactive.
As for `Cc1ccncc1`, the call in experiment [1], in experiment [3], in experiment [4], in experiment [5], in experiment [6] and in experiment [7] was inactive. Besides, the outcome in experiment [8] and in experiment [9] was inactive.
`CCCCCCCC1CCCC1=O` (stereo not given): the call in [1], in experiment [2], in [3], in experiment [4], in [5] and in experiment [6] was inactive. Besides, the compound was called inactive in experiment [7], in [8] and in experiment [9]. In addition, the half-maximal activity concentration (AC50) is 33 µM (active) in experiment [10], 34.5 µM (active) in experiment [11] and 35.8 µM (active) in experiment [12].
In the case of `C=C(F)C(=O)OC(C(F)(F)F)C(F)(F)F`, the result in experiment [10], in [11] and in [12] was inactive.
